Assay results reported in paper PMC5540273 (PLoS ONE, 2017).

Experiments:
Details in all cases: concentration: 1 μM, replicates: in singlicate; n = 1
PLK2 = tested on: PLK2
PLK3 = tested on: PLK3
PLK4 = tested on: PLK4
PRKCD = tested on: PRKCD
PRKCE = tested on: PRKCE
PRKCH = tested on: PRKCH
PRKCI = tested on: PRKCI
PRKCQ = tested on: PRKCQ
PRKD1 = tested on: PRKD1
PRKD2 = tested on: PRKD2
PRKD3 = tested on: PRKD3
PRKG1 = tested on: PRKG1
PRKG2 = tested on: PRKG2
PRKR = tested on: T1, PRKR
T1 construct: gene EIF2AK2

PRKX = tested on: PRKX
PRP4 = tested on: PRP4
PYK2 = tested on: T2, PYK2
T2 construct: gene PTK2B

QSK = tested on: QSK
RAF1 = tested on: RAF1
RET = tested on: RET
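Further: KINOMEscan kinase panel screen.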

Row | Compound | %Inh (PLK2) [%] | %Inh (PLK3) [%] | %Inh (PLK4) [%] | %Inh (PRKCD) [%] | %Inh (PRKCE) [%] | %Inh (PRKCH) [%] | %Inh (PRKCI) [%] | %Inh (PRKCQ) [%] | %Inh (PRKD1) [%] | %Inh (PRKD2) [%] | %Inh (PRKD3) [%] | %Inh (PRKG1) [%] | %Inh (PRKG2) [%] | %Inh (PRKR) [%] | %Inh (PRKX) [%] | %Inh (PRP4) [%] | %Inh (PYK2) [%] | %Inh (QSK) [%] | %Inh (RAF1) [%] | %Inh (RET) [%]
1 | CN1CCN(Cc2ccc(NC(=O)Nc3ccc(N(C)c4ccnc(Nc5ccc(CS(C)(=O)=O)cc5)n4)cc3)cc2)CC1.Cl [GW827654] | 12 | 3 | 90 | 5 | 5 | 0 | 23 | 38 | 23 | 27 | 0 | 0 | 0 | 0 | 22 | 33 | 88 | 0 | 0 | 100
2 | Nc1cccc(-c2ccc3c(N)n[nH]c3c2)c1 [GSK2193613] | 0 | 0 | 4 | 68 | 11 | 61 | 0 | 20 | 0 | 2 | 0 | 20 | 19 | 0 | 7 | 19 | 5 | 0 | 0 | 5
3 | CC(C)(C)c1ccc(C(=O)Nc2cn3cc(-n4ccnc4)ccc3n2)cc1 | 24 | 10 | 0 | 7 | 15 | 0 | 10 | 23 | 0 | 12 | 0 | 0 | 7 | 0 | 41 | 22 | 8 | 0 | 10 | 0
4 | COc1cccc2c(-c3ccncc3)c(-c3ccc(F)cc3)nn12 [GW468513] | 0 | 0 | 0 | 6 | 25 | 30 | 26 | 41 | 29 | 20 | 43 | 0 | 0 | 0 | 10 | 25 | 12 | 0 | 33 | 22
5 | Cc1ccc(Nc2ccnc(Nc3ccc(C)c(F)c3)n2)cc1O.Cl [GW582868] | 0 | 3 | 0 | 0 | 6 | 0 | 25 | 0 | 0 | 0 | 0 | 0 | 0 | 0 | 0 | 27 | 1 | 0 | 12 | 67
6 | CCNC(=O)/C=C/c1n[nH]c2cc(Sc3ccccc3C(=O)NC)ccc12 | 17 | 18 | 91.9 | 6 | 3 | 0 | 5 | 0 | 3 | 14 | 0 | 14 | 2 | 0 | 3 | 0 | 0 | 0 | 0 | 80
7 | COc1cccc(C2=C(Nc3cccc(O)c3)C(=O)NC2=O)c1 [SB-390771] | 0 | 0 | 15 | 20 | 27 | 19 | 16 | 98.4 | 0 | 0 | 7 | 9 | 81 | 15 | 20 | 41 | 43 | 0 | 20 | 1
8 | c1ccc(Oc2ccc(Nc3ccnc4cc(-c5ccc(CN6CCCCC6)o5)ccc34)cc2)nc1 [GW567143] | 0 | 0 | 44 | 7 | 0 | 5 | 0 | 10 | 0 | 12 | 0 | 6 | 0 | 0 | 7 | 2 | 0 | 27 | 0 | 11
9 | Nc1ncc(-c2ccc3nccc(-c4ccncc4)c3c2)cc1S(=O)(=O)N1CCCCC1 [GSK1693850] | 30 | 27 | 0 | 15 | 31 | 36 | 9 | 0 | 0 | 4 | 23 | 7 | 0 | 3 | 27 | 0 | 28 | 1 | 18 | 13
